Data from PMC4336329 (PLoS ONE, 2015).
Among all 310,000 compounds or so, about 14,000 (4.5%) showed an effect of 50% or more. Effects have a minus sign here. This excerpt belongs to a sample that is enriched for strong results.

These molecules were tested against human ether-à-go-go-related gene (hERG) potassium channel (human, UniProt Q12809) (assay: primary screen, population patch clamp on CHO cells stably expressing hERG; higher = less effect of the substance).
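Further: peak tail current of the secondary pulse compared with the same well before compound.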

human ether-à-go-go-related gene (hERG) potassium channel, sequence (Q12809 whole entry, looked up): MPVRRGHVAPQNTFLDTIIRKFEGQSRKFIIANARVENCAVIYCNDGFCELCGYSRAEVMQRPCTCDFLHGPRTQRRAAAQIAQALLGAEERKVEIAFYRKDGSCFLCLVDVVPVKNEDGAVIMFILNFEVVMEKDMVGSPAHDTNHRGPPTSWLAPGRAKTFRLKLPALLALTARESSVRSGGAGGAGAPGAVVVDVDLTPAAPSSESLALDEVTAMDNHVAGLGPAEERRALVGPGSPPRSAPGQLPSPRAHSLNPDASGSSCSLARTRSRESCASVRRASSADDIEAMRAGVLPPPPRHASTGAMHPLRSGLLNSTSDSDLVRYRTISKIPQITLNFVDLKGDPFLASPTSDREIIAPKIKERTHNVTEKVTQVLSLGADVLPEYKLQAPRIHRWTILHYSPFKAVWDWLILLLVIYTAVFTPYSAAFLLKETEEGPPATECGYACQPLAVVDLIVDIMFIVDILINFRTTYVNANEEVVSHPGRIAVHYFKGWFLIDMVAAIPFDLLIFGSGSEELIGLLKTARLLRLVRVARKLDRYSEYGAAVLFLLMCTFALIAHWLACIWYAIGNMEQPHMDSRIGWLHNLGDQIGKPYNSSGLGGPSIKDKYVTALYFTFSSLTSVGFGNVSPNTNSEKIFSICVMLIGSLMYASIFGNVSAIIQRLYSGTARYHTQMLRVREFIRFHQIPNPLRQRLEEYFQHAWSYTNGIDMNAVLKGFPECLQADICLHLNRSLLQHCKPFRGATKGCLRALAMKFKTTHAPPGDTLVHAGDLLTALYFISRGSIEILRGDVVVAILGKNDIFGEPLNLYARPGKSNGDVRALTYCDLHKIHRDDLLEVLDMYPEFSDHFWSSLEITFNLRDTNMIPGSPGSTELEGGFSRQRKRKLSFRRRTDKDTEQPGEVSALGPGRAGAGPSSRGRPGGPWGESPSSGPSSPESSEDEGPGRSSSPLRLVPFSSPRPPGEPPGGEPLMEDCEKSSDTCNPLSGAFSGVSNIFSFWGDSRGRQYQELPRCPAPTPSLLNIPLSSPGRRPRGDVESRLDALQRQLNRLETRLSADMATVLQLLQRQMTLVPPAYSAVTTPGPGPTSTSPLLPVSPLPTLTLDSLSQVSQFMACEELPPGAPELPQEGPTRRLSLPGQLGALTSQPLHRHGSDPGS

| SMILES | hERG current change (%, negative = inhibition) at 10uM [%] |
| --- | --- |
| CCOc1ccc(-c2c[n+]3c(n2-c2ccccc2)CCCCC3)cc1.[Br-] | -64.7 |
| CCOC(=O)c1csc(N)c1-c1ccc([N+](=O)[O-])cc1 | 6.52 |
| COc1cccc(CN(C)C(=O)CSCC(=O)Nc2ccc(C)cc2)c1OC | -12.9 |
| COc1ccccc1NC(=O)CSc1ccc2nnc(-c3ccccn3)n2n1 | 0.136 |
| CN(CCC#N)C(=O)COC(=O)c1ccccc1C(=O)c1ccc(Cl)c([N+](=O)[O-])c1 | -0.749 |
| O=C(c1ccc2c(c1)OCCO2)C1CCN(C(=O)c2ccc(F)cc2)CC1 | -13 |
| Cc1nc2ccccn2c1P(=Nc1ccccc1)(N(C)C)N(C)C | -52.5 |
| Br.CCCCN1C2=NCCCN2c2cc(C)c(C)cc21 | -65.4 |
| CC(C(=O)N1CCN(c2ccccc2)CC1)c1ccc([N+](=O)[O-])cc1 (stereo not shown) | -42.7 |
| O=C(N/N=C/C=C\c1ccco1)c1cccnc1 | 8.4 |
| CCN1C(=O)C2(Nc3ccccc3-c3nc4ccccc4n32)c2cc(OC)ccc21 (stereo not shown) | -4.35 |
| COc1ccc(OC)c(NC(=O)CN2CCC(C(=O)c3ccc(C)cc3)CC2)c1 | -17.7 |
| CCn1c(NCc2ccc3c(c2)OCO3)nc2ccccc21 | -38.5 |
| Cc1ccc(C2(C)NC(=O)N(CC(=O)N3CCN(S(=O)(=O)c4cccc(F)c4)CC3)C2=O)cc1 (stereo not shown) | -65.7 |
| CCCC(=O)NCCc1nc2ccccc2n1CCC | 1.27 |
| Cc1ccnc(NC(=O)Nc2cccc(F)c2)c1 | -4.23 |
| O=C(CSc1nc2ccccc2n1CC(=O)N1CCCC1)N1CCN(C(=O)c2ccco2)CC1 | -0.921 |
| CCOc1cc(C#N)ccc1OCC(=O)N1CCc2ccccc2C1 | -40.7 |
| Cc1cc(Cl)ccc1OC(C)C(=O)NN1C(=O)c2ccccc2C1=O (stereo not shown) | 20.9 |
| CC(=O)Oc1ccc(N2C(=O)CCC2=O)cc1 | 16 |
| Cn1c(=O)n(C)c2cc([N+](=O)[O-])c(N3CCN(C(=O)c4cccc(Cl)c4)CC3)cc21 | -64.2 |
| O=C1C2CCCCN2C(=O)N1CCN1CCN(c2ccc([N+](=O)[O-])cc2)CC1 (stereo not shown) | -71.5 |

| SMILES | hERG current change (%, negative = inhibition) at 10uM [%] |
| --- | --- |
| Cc1[nH]n(-c2ccc([N+](=O)[O-])cc2)c(=O)c1C=NCCN1CCN(C(=O)c2ccc(F)cc2)CC1 | -73.7 |
| CN(CCOc1ccc(Cl)cc1)C(=O)c1ccc(S(=O)(=O)N2CCOCC2)cc1 | -74.9 |
| CCOC(=O)C1CSC(CC(=O)Nc2ccc(OCC)cc2)C(=O)N1 (stereo not shown) | -5.69 |
| CCCc1cc(=O)oc2cc(OCC(=O)N3CCC(C(N)=O)CC3)ccc12 | -6.67 |
| CC(=O)Nc1ccc(NC(=O)c2ccc(COc3ccccc3Br)o2)cc1 | 17.1 |
| O=C(NCC1CCN(Cc2ccc(F)cc2)CC1)C1CCCN(c2ncnc3c2nc2n3CCCCC2)C1 (stereo not shown) | -39.6 |
| CCOC(=O)C1CCN(/C=C2/C(=O)NC(=S)N(c3cccc(OC)c3)C2=O)CC1 | 19.4 |
| O=C(NCc1cccnc1)c1ccc(COc2ccccc2Cl)cc1 | 4.47 |
| CCc1ccc(Nc2n[n+](-c3ccccc3)c(-c3cccc(Cl)c3Cl)s2)cc1.[Cl-] | -1.43 |
| CNC(=O)CSc1nccn1Cc1ccc(Cl)cc1 | -64.9 |
| Cc1csc(=O)n1CCC(=O)OCC(=O)c1c(N)n(CC(C)C)c(=O)n(C)c1=O | -26.2 |
| CCC(C)(C)n1nnnc1C(c1ccc(C)cc1)N1CCCC1.Cl (stereo not shown) | -11.7 |
| CCN(CC)c1ccc(NC(=O)CN2CCN(CC(=O)Nc3ccccc3F)CC2)cc1 | -64.9 |
| CC1CC(Nc2ccccc2)=CC(=O)O1 (stereo not shown) | 24.7 |
| Cc1ccc(-c2ccc(=O)n(Cc3c(F)cccc3Cl)n2)cc1 | 9.18 |
| CC(C)Oc1ccc(C(=O)Nc2ccc(Cl)c(S(=O)(=O)Nc3ccc(Cl)cc3)c2)cc1 | 2.46 |
| Cc1nn(-c2ccccc2)c(C)c1NC(=O)COC(=O)C1CC(=O)N(CCc2ccccc2)C1 (stereo not shown) | 9.52 |
| CCCCn1c(NC(=O)C2CCCCC2)nc2ccccc21 | 4.63 |
| CN1CCC(=O)N(CCSc2ccccc2)CC1 | -3.36 |
| Cc1ccc(S(=O)(=O)NC(=O)c2cc(C)n(CCCn3ccnc3)c2C)cc1 | -2.28 |
| CCC(C)[C@H](NC(=O)OC(C)(C)C)C(=O)N/N=C/c1ccc2nccnc2c1 (stereo partly shown) | -13.8 |
| Cc1ccc(C(C)C)c(OCC(=O)OCC(=O)c2c(N)n(C)c(=O)n(C)c2=O)c1 | 3.36 |

| SMILES | hERG current change (%, negative = inhibition) at 10uM [%] |
| --- | --- |
| COc1ccc(NC(=O)CN2CCN(CC(=O)Nc3ccc(OC)c(OC)c3)CC2)cc1 | -74.6 |
| O=c1[nH]c(CN2CCN(CCO)CC2)nc2ccccc12 | 21.5 |
| O=C(/C=C/c1ccc(F)cc1)Nc1cc(S(=O)(=O)N2CCOCC2)ccc1N1CCCC1 | -70.9 |
| COc1ccc(C(=O)NCC(=O)NCC(=O)OCc2ccc(Cl)cc2)cc1 | -6.07 |
| Cc1ccc(S(=O)(=O)c2cc3c(=O)n4ccccc4nc3n(C3CCCC3)c2=N)cc1 | 6.01 |
| O=C(COC(=O)c1ccccc1NC(=O)c1ccco1)NC1CC1 | -19 |
| CCSc1nnc(NC(=O)CSc2nccn2-c2cc(C)cc(C)c2)s1 | -2.92 |
| Cc1cc[n+](CC(=O)c2cccc([N+](=O)[O-])c2)c2ccccc12.[Br-] | -58.8 |
| O=C(OCCN1CCN(C2=NS(=O)(=O)c3ccccc32)CC1)c1ccccc1F | -16.9 |
| COc1ccc(CNc2cccc(C)n2)c(O)c1 | -3.24 |
| COC(=O)c1c(NC(=O)Cc2ccccc2)sc2c1CC(C)(C)NC2(C)C | -11.1 |
| COc1ccc(OC)c(S(=O)(=O)N(C)CC(=O)Nc2ccccc2OC)c1 | -20.2 |
| Cc1ccc(C(=O)NCCCN2CCOCC2)c(Cl)c1 | 13 |
| Cc1cc(N2CCN(C(=O)c3ccco3)CC2)n2nc(C)nc2n1 | -44 |
| O=C(CN(C(=O)C1CSC(=O)C1)c1ccccc1F)NCc1ccc2c(c1)OCO2 (stereo not shown) | -12.4 |
| O=C(NCCCN1CCOCC1)c1sc2cc([N+](=O)[O-])ccc2c1Cl | -54 |
| Cn1nc(C(F)(F)F)c(/C=N/OC(=O)c2ccccc2Cl)c1SCc1ccccc1Cl | -5.41 |
| CCN(CC)c1nc(N)c([N+](=O)[O-])c(NCCO)n1 | 12.1 |
| COc1cc(OC)cc(C(=O)NCCCCNC(=O)c2cc(OC)cc(OC)c2)c1 | 4.94 |
| CCOc1ccc(CN(C(=O)c2oc3cc(C)ccc3c2C)C2CCS(=O)(=O)C2)cc1 (stereo not shown) | -10 |
| COc1ccc(-c2nnn(Cc3nc(N)nc(N4CCCCC4)n3)n2)cc1 | -9.06 |
| Cc1ccc(Cn2c(=N)c(S(=O)(=O)c3ccc(Br)cc3)cc3c(=O)n4ccccc4nc32)cc1 | -6.27 |

| SMILES | hERG current change (%, negative = inhibition) at 10uM [%] |
| --- | --- |
| Cc1cccc(-n2cc(CNCCN3CCOC3=O)c(-c3cccc(F)c3)n2)c1 | -16.4 |
| CC1(O)N(Cc2ccccc2)C(=O)OC12CCCCC2 (stereo not shown) | 9.89 |
| O=C(Cc1noc2ccccc12)NNC(=S)Nc1ccc(Cl)cc1 | 16.5 |
| CCn1cc(C(=O)Nc2ncccc2O)c(=O)c2cc(F)c(N3CCN(C(=O)c4ccco4)CC3)cc21 | 1.98 |
| Cc1cccc2c3c([nH]c12)CCN(C)C3 | 10 |
| COc1ccc(NC(C)=O)cc1S(=O)(=O)N1CCN(C(=O)c2ccccc2F)CC1 | -7.16 |
| FC(F)(F)c1cc(N2CCN(Cc3ccccc3)CC2)c2ccccc2n1 | 10.9 |
| Fc1ccc(C(c2nnnn2Cc2cccs2)N2CCN(C3CCCCC3)CC2)cc1 (stereo not shown) | -60.3 |
| CN(C)c1ccc(NC(=O)CN2CCC(C(=O)c3ccc(F)cc3)CC2)cc1 | -32.1 |
| CC(=O)c1ccccc1OCCCCN1CCCCC1.O=C(O)C(=O)O | -59.5 |
| CCOC(=O)c1cnc2c(C)c(Cl)ccc2c1NCCCN1CCOCC1 | -49.2 |
| O=C(NC1CCCCC1)c1cc([N+](=O)[O-])ccc1N1CCOCC1 | -13.8 |
| COc1ccc(-c2nn(-c3ccccc3)cc2CN2CCCO2)c(F)c1 | 3.95 |
| O=C(N/N=C/c1cc([N+](=O)[O-])cc([N+](=O)[O-])c1O)C(O)(c1ccccc1)c1ccccc1 | -4.37 |
| COc1cc(OC)cc(C(=O)N[C@H](C(=O)Nc2ccc(NC(C)=O)cc2)C(C)C)c1 | 13 |
| Cc1ccc(N2C(=O)C(Cc3ccc(O)cc3)NC2=S)cc1C (stereo not shown) | -7.04 |
| O=C(NCCN1CCCCC1)c1ccc(Oc2cc(Cl)cc(Cl)c2)o1 | -54.8 |
| Cc1cccc2cc(COC(=O)c3ccccc3)c(=O)[nH]c12 | -0.867 |
| CC(=O)N1c2ccc(S(=O)(=O)N3CCCC3C(=O)NCc3ccc(Cl)cc3)cc2CC1C (stereo not shown) | -62.9 |
| Cc1c(NC(=O)COC(=O)C2(c3ccccc3F)CCCC2)c(=O)n(-c2ccccc2)n1C | -1.01 |
| O=C1NC(=O)C(CCc2ccncc2)(Cc2ccc3c(c2)OCO3)C(=O)N1CCc1ccccc1 (stereo not shown) | -32.5 |
| CCCn1[nH]cc(SC)c(=O)c1=O | -5.83 |
